The source of these data is the supplement of paper PMC7530171.

Several values for one entry are separate records, joined by “and”; a condition that tells them apart may be missing. Equal values may be shown once. Where a name gives a salt, the structure may show the parent alone. ± gives the standard deviation.

This assay relates to THP-1. Nature of the assay: THP-1 cell loss relative to DMSO control; higher = more host cell loss (toxicity); extreme values may be limits of the assay. Conditions: 10 µM; 4 days; infection: M. tuberculosis H37Rv. The method, then: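 OICR kinase inhibitor library screened in duplicate at 10 uM against M. tuberculosis-infected THP-1 macrophages, 4 days at 37 C. THP-1 cell loss (cytotoxicity or loss of adherence) was quantified from Hoechst-stained nuclei counts by high-content imaging and normalised to the 1% DMSO control; 100 = complete loss of host cells.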
`CN1CCN(c2ccc3nc(-c4c(N)c5c(F)cccc5[nH]c4=O)[nH]c3c2)CC1` [Dovitinib]: the THP-1 cell loss stood at 100%.
The result for `Cn1cnc2c(F)c(Nc3ccc(Br)cc3Cl)c(C(=O)NOCCO)cc21` reads 82.3 ± 9.6%.
For `Cc1ccc(Nc2nccc(N(C)c3ccc4c(C)n(C)nc4c3)n2)cc1S(N)(=O)=O` [Pazopanib hydrochloride], the THP-1 cell loss is 100%.
`C[C@@H](Oc1cc(-c2cnn(C3CCNCC3)c2)cnc1N)c1c(Cl)ccc(F)c1Cl`: the THP-1 cell loss was 33.8 ± 9.9%.
The result for `COCC(=O)NC/C=C/c1ccc2ncnc(Nc3ccc(Oc4ccc(C)nc4)c(C)c3)c2c1` reads 25.9 ± 5.7%; that for `CN(C)Cc1cccc(N=C(c2ccccc2)c2c(O)[nH]c3cc(C(=O)N(C)C)ccc23)c1`, 23.9 ± 0.5%.
In the case of `COc1ccc(-c2ccc3c(N4CCOCC4)nc(N4C[C@@H](C)O[C@@H](C)C4)nc3n2)cc1CO` it was 53.5 ± 18%; in that of `CN(c1ncccc1CNc1nc(Nc2ccc3c(c2)CC(=O)N3)ncc1C(F)(F)F)S(C)(=O)=O`, 100%.
The result for `Cc1ccc(NC(=O)c2cccc(N(C)C)c2)cc1NC(=O)c1ccc(O)cc1` reads 3.71 ± 3.8%; that for `Cn1c(Nc2ccc(C(F)(F)F)cc2)nc2cc(Oc3ccnc(-c4ncc(C(F)(F)F)[nH]4)c3)ccc21`, 100%.
Turning to `CCN1/C(=C/C(C)=O)Sc2ccc(OC)cc21`, the THP-1 cell loss was determined as 12.5 ± 2.4%.
In the case of `FC(F)c1nc2ccccc2n1-c1nc(N2CCOCC2)nc(N2CCOCC2)n1` it was 35.9 ± 1.9%.
In the case of `CO[C@@H](C(=O)N1Cc2[nH]nc(NC(=O)c3ccc(N4CCN(C)CC4)cc3)c2C1)c1ccccc1` it was 19.1 ± 3.7%; in that of `COc1cc2ncnc(Nc3ccc(O)cc3)c2cc1OC` [Janex-1], 10.7 ± 0.54%.
In turn, `NC(=O)c1ccc(-c2nc(-c3ccccn3)c(-c3ccc4c(c3)OCO4)[nH]2)cc1` displayed a THP-1 cell loss of 0.126 ± 0.18%.
`CNC(=O)c1ccccc1Sc1ccc2c(/C=C/c3ccccn3)n[nH]c2c1` [Axitinib] yielded a THP-1 cell loss of 14.9 ± 11%.
The result for `Cc1nc(N)sc1-c1ccnc(Nc2ccc(N3CCOCC3)cc2)n1` reads 74.97 ± 0.66%.
In the case of `CN(C)S(=O)(=O)c1ccc2c(c1)/C(=C/c1cc3c([nH]1)CCCC3)C(=O)N2` it was 7.5 ± 1.4%.
The result for `O=C(Nc1cc(Cl)cc2c1[nH]c1cnccc12)c1cccnc1` [PS1145 dihydrochloride] reads 48.1 ± 24%; that for `COc1ccc(Cl)cc1NC(=O)Nc1cc(C)nc2ccccc12`, 9.3 ± 13%.
In turn, `NCc1ccc(Nc2ncc(F)c(Nc3ccccc3)n2)cc1` [Dianilinopyrimidine_01] had a THP-1 cell loss of 88.5 ± 16%.
Compound `COc1cc(Oc2ccnc3cc(OC)c(OC)cc23)ccc1NC(=O)NC(C)c1nccs1` (racemic) displayed a THP-1 cell loss of 10.7 ± 4.6%.
The result for `COc1ccc(-c2ccc3ncc4c(c3c2)n(-c2ccc(N3CCNCC3)c(C(F)(F)F)c2)c(=O)n4C)cn1` reads 100%; that for `CN1C(=O)C(Cc2c[nH]c3ccccc23)NC1=S` (stereo not given) [Necrostatin-1], 2.6 ± 3.7%; that for `CCN(CC)CCCCN1c2ccccc2Oc2ccc(Cl)cc21` [10-DEBC hydrochloride], 29.4 ± 13%.
Regarding `COc1ccc(S(=O)(=O)N(C(C)=O)c2ccccc2/C=C/c2cc[n+]([O-])cc2)cc1`, the THP-1 cell loss worked out at 51.3 ± 4.4%.
In the case of `N#CC(=C(/N)Sc1ccccc1N)/C(C#N)=C(/N)Sc1ccccc1N` it was 39.2 ± 23%; in that of `Cc1ccc(S(=O)(=O)Nc2nc3ccccc3nc2Nc2ccc3nsnc3c2)cc1`, 40.9 ± 5.2%; in that of `Cn1cc(C2=C(c3ccc(Cl)cc3Cl)C(=O)NC2=O)c2ccccc21`, 15.5 ± 22%.
In the case of `NS(=O)(=O)c1ccc(Nc2nc(OCC3CCCCC3)c3[nH]cnc3n2)cc1` it was 0.876 ± 1.2%.
In the case of `COc1cc(Nc2ncc(F)c(Nc3ccc4c(n3)N(COP(=O)(O)O)C(=O)C(C)(C)O4)n2)cc(OC)c1OC` it was 59.6 ± 57%; in that of `COc1nccc(-c2c(-c3ccc(F)cc3)ncn2C2CCC(O)CC2)n1` (stereo not given), 1.08 ± 1.5%.
The compound `COc1cc(/C=C(\C#N)C(N)=O)cc(CSc2nc3ccccc3s2)c1O` returned a THP-1 cell loss of 3 ± 4.2%.
The result for `COc1cc(C[C@H]2C(=O)OC[C@@H]2Cc2ccc(OC)c(OC)c2)ccc1O` [Arctigenin] reads 35 ± 18%.
The result for `Nc1nccc(-c2c(-c3ccc(F)cc3)ncn2C2CCCCC2)n1` reads 75 ± 8.6%; that for `Cn1cnc2c(NCc3ccccc3)nc(NCCO)nc21` [Olomoucine], 3.14 ± 4.4%; that for `Fc1ccc(-c2nc3n(c2-c2ccncc2)CCS3)cc1`, 7.21% and 5.2%.
The compound `COc1cc2ncnc(Nc3cccc(Cl)c3)c2cc1OC` [Tyrphostin AG 1478 mesylate] yielded a THP-1 cell loss of 41.5 ± 9.7%.
In the case of `C[C@@H](N)[C@H]1CC[C@H](C(=O)Nc2ccncc2)CC1` it was 15.7 ± 22%.
In the case of `COc1cccc2cc(-c3nc([C@H]4CC[C@H](C(=O)O)CC4)n4ncnc(N)c34)[nH]c12` [OSI-027 hydrochloride] it was 51.2 ± 4.5%.
